These results are taken from PubChem BioAssay (Tox21).

Molecules are shown by their SMILES. “And” between values parts separate entries of the source, which are not always exact repeats. Equal entries are not always repeated. Records with an inconclusive call do not appear. The source made the active and inactive calls. Unless noted, the call rests on the fitted dose curve; in most records, active means well fitted curve in the direction sought with a large enough effect in the repeat runs; inconclusive means weak or mixed curves; inactive means no such curve, though single readings can be large; an effect the other way counts as inactive or inconclusive.

The nature of assay [1]: qHTS assay to identify small molecule antagonists of the glucocorticoid receptor (GR) signaling pathway - cell viability counter screen (AID 720693). Further: nearly all actives have a fitted effect of over 55% in size. For orientation: Quantitative high-throughput screening tests each substance at several concentrations.
Assay [2] in a line: qHTS assay for identifying genotoxic compounds that show differential cytotoxicity against isogenic chicken DT40 cell lines with known DNA damage response pathways - Rev3 mutant cell line (AID 743014). Further: nearly all actives have a fitted effect of over 55% in size. Further: potency means the concentration at half of the fitted maximal effect.
Assay [3] in a line: qHTS assay for identifying genotoxic compounds that show differential cytotoxicity against isogenic chicken DT40 cell lines with known DNA damage response pathways - Rad54/Ku70 mutant cell line (AID 743015). Further: nearly all actives have a fitted effect of over 60% in size. Further: potency means the concentration at half of the fitted maximal effect.
Assay [4] in a line: qHTS assay to identify small molecule antagonists of the androgen receptor (AR) signaling pathway - cell viability counter screen (AID 743033; further: nearly all actives have a fitted effect of over 45% in size).
Assay [5] is described as follows: qHTS assay to identify small molecule antagonists of the androgen receptor (AR) signaling pathway using the MDA cell line - cell viability counter screen (AID 743041; further: nearly all actives have a fitted effect of over 45% in size; further: potency means the concentration at half of the fitted maximal effect). The procedure, abridged: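 In this qHTS counter assay, fluorescence intensity after CellTiter-Fluor addition indicated viability of MDA-kb2 AR-luc cells given compounds and R1881 for 16 h at 37C.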

A short description of assay [6]: qHTS assay to identify small molecule antagonists of the thyroid receptor (TR) signaling pathway - cell viability counter screen (AID 743064). Further: nearly all actives have a fitted effect of over 50% in size. Further: potency means the concentration at half of the fitted maximal effect. Summed up:
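Plate GH3.TRE-Luc cells; incubate 4 h at 37 °C; add compound, then T3 to 1 nM final; incubate 23.5 h; add CellTiter-Fluor; incubate 30 min at 37 °C, 5% CO2; read fluorescence.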

Assay [7] can be described thus: qHTS assay to identify small molecule antagonists of the thyroid receptor (TR) signaling pathway (AID 743065). Further: nearly all actives have a fitted effect of over 55% in size. Further: potency means the concentration at half of the fitted maximal effect. Summed up: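 GH3.TRE-Luc rat pituitary cells carrying two TR response elements driving luciferase were plated for 4 h, given compound plus 1 nM T3 (final), and incubated 23.5 h at 37 C. ONE-Glo luminescence measured reporter inhibition; CellTiter-Fluor fluorescence tracked cytotoxicity.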

In assay [8] the test system is thyroid hormone receptor (rat, GH3 cells). In words: qHTS assay to identify small molecule agonists of the thyroid receptor (TR) signaling pathway (AID 743066; calls by dose curve).
The target in assay [9] is Estrogen receptor (Homo sapiens) (UniProt P03372). The assay can be described thus: qHTS assay to identify small molecule antagonists of the estrogen receptor alpha (ER-alpha) signaling pathway (AID 743069; active means well fitted curve in the direction sought with a large enough effect in the signal ratio in the repeat runs, not every such curve was filed as active; the % refers to the signal ratio). The procedure, abridged:
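A 17beta-estradiol challenge was applied right after compound transfer to ER-alpha-UAS-bla HEK293 cells previously kept in charcoal-stripped serum. Plates stood 18 hr at 37C and 5% CO2; fluorescence was read following 2 hr FRET substrate loading at room temperature.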

A short description of assay [10]: qHTS assay to identify small molecule antagonists of the estrogen receptor alpha (ER-alpha) signaling pathway - cell viability counter screen (AID 743074; calls by dose curve;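 further: HEK293 cells carrying ER-alpha-UAS-bla reporter stimulated with 17beta-estradiol; nearly all actives have a fitted effect of over 45% in size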; further: potency means the concentration at half of the fitted maximal effect).
The target of assay [11] is Estrogen receptor (Homo sapiens) (UniProt P03372). In words: qHTS assay to identify small molecule agonists of the estrogen receptor alpha (ER-alpha) signaling pathway (AID 743075; calls by dose curve;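 further: HEK293 GripTite cells with ER-alpha and UAS-driven beta-lactamase reporter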).
Estrogen receptor (Homo sapiens), sequence (P03372 whole entry, looked up): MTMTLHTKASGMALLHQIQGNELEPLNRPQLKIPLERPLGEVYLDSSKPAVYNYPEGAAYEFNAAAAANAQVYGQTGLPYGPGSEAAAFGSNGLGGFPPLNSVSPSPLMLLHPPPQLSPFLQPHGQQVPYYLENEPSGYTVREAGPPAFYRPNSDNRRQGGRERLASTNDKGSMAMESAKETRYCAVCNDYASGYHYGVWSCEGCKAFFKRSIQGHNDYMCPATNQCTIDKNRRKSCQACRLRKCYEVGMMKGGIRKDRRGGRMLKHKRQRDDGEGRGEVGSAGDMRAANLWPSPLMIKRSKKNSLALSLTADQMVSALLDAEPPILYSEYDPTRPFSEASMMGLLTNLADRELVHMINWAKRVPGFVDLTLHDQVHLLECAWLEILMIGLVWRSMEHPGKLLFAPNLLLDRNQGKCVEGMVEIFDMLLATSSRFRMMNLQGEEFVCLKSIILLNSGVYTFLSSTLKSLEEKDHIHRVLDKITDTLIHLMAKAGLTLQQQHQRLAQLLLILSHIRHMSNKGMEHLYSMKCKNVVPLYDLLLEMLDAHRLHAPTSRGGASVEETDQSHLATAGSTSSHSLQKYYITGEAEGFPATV
For assay [12] the target is unchanged. The assay can be described thus: qHTS assay to identify small molecule agonists of the estrogen receptor alpha (ER-alpha) signaling pathway using the BG1 cell line (AID 743079). Further: nearly all actives have a fitted effect of over 20% in size. Further: potency means the concentration at half of the fitted maximal effect. The following applies: BG1Luc4E2 cells, ERE-luciferase agonist, 22 h; activation: at 70.3 µM (top of the series).
Assay [13] can be described thus: qHTS assay to identify small molecule antagonists of the estrogen receptor alpha (ER-alpha) signaling pathway using the BG1 cell line (AID 743080; calls by dose curve;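 further: BG1 cells stimulated with 17beta-estradiol alongside compound; nearly all actives have a fitted effect of over 25% in size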; further: potency means the concentration at half of the fitted maximal effect). The procedure, abridged: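 Seeding, 24 h rest, compound transfer from DMSO, 17beta-estradiol addition, 21.5 h incubation, CellTiter-Fluor (30 min, 37 C), then ONE-Glo (30 min, room temperature): this sequence was run on BG1-Luc-4E2 reporter cells.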

Assay [14] in a line: qHTS assay to identify small molecule antagonists of the estrogen receptor alpha (ER-alpha) signaling pathway using the BG1 cell line - cell viability counter screen (AID 743081).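 Further: compound given together with 17beta-estradiol as the ER stimulus; nearly all actives have a fitted effect of over 45% in size.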 Further: potency means the concentration at half of the fitted maximal effect.
For another assay, the target named is Aromatase (Homo sapiens) (UniProt P11511). The assay can be described thus: qHTS assay to identify aromatase inhibitors (AID 743083). Further: nearly all actives have a fitted effect of over 55% in size.
Aromatase (Homo sapiens), sequence (P11511 whole entry, looked up): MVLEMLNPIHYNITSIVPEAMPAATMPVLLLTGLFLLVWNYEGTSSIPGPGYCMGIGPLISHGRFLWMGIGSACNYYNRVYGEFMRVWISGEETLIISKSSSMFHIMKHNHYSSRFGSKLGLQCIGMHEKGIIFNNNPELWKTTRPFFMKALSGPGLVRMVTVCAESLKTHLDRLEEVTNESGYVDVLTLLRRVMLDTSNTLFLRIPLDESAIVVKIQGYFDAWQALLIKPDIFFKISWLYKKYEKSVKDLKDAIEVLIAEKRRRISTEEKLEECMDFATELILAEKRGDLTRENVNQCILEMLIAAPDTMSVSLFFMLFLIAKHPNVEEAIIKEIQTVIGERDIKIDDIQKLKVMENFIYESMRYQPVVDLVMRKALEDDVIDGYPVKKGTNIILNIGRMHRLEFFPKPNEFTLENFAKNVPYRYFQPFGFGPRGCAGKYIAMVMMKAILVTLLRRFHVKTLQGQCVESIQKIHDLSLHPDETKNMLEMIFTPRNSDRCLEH
Assay [15] is described as follows: qHTS assay for identifying genotoxic compounds that show differential cytotoxicity against isogenic chicken DT40 cell lines with known DNA damage response pathways - wild type cell line (AID 743012). Further: nearly all actives have a fitted effect of over 60% in size. Further: potency means the concentration at half of the fitted maximal effect. Summed up: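 300 wt DT40 cells/well; cpd (DMSO) pintool-transferred after ~0.5 h at 37 C/5% CO2; 40 h incubation; CellTiter-Glo added, 30 min RT; luminescence read.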

The target of assay [16] is Androgen receptor (Homo sapiens) (UniProt P10275). In words: qHTS assay to identify small molecule antagonists of the androgen receptor (AR) signaling pathway (AID 743035; active means well fitted inhibition curve with a large enough effect in the signal ratio in the repeat runs, not every such curve was filed as active; the % refers to the signal ratio). The procedure, abridged: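 In this cell-based reporter screen, compounds were tested in concentration series against R1881-activated HEK293 cells expressing beta-lactamase under UAS control; after 16 h at 37C, FRET substrate was added and fluorescence read 2 h later.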
Androgen receptor (Homo sapiens), sequence (P10275 whole entry, looked up): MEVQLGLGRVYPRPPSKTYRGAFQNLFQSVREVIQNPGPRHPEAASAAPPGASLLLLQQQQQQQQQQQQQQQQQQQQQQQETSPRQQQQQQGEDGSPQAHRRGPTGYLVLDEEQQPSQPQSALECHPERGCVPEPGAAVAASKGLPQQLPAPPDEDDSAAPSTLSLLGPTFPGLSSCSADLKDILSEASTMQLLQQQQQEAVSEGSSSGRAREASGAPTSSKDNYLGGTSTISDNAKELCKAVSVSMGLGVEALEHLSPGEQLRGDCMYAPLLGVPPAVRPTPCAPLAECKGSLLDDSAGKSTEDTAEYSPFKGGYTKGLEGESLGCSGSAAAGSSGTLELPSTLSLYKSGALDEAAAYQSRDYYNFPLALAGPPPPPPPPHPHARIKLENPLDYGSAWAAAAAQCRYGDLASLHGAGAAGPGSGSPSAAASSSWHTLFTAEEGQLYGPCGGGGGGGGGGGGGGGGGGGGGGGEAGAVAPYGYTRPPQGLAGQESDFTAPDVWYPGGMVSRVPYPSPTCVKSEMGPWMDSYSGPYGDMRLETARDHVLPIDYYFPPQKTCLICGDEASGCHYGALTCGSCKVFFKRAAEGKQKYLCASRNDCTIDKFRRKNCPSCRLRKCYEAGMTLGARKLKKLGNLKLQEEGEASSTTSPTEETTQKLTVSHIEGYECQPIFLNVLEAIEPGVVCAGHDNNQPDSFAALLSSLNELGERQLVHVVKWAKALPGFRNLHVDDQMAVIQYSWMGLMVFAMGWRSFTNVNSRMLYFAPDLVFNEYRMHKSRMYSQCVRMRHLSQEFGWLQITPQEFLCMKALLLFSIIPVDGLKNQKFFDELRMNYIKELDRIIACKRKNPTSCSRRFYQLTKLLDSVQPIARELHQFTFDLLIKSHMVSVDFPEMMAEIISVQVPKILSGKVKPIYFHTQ

Assay [17] has the same target. In words: qHTS assay to identify small molecule agonists of the androgen receptor (AR) signaling pathway (AID 743036; active means well fitted activation curve with a large enough effect in the signal ratio in the repeat runs, with a control signal flat, not every such curve was filed as active; the % refers to the signal ratio; further: potency means the concentration at half of the fitted maximal effect). The procedure, abridged:
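Reporter line: GeneBLAzer AR-UAS-bla-GripTite (HEK293). Steps: plate cells, 4 h rest, add compounds, 16 h at 37C, add LiveBLAzer B/G substrate, 2 h at RT, read fluorescence.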

Assay [18] shares this target. In words: qHTS assay to identify small molecule agonists of the androgen receptor (AR) signaling pathway using the MDA cell line (AID 743040; further: potency means the concentration at half of the fitted maximal effect; nearly all actives have a fitted effect of over 20% in size). Summed up:
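Cell-based luciferase reporter: MDA-kb2, MMTV promoter (AR + GR response elements). 16 h compound exposure at 37C; ONE-Glo, 30 min RT, luminescence.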

Assay [19] shares this target. The assay can be described thus: qHTS assay to identify small molecule antagonists of the androgen receptor (AR) signaling pathway using the MDA cell line (AID 743042; further: nearly all actives have a fitted effect of over 55% in size). The procedure, abridged: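 MDA-kb2 cells (human breast carcinoma, stably carrying an MMTV-luciferase reporter responsive to AR and GR) were plated at 3,000 cells/well and preincubated 5 hr at 37C, then given compound plus R1881 agonist for 16 h. ONE-Glo luminescence was read.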

`CCC(C(=O)OCCOCCN(CC)CC)c1ccccc1` (stereo not given): the Potency entry in assay [1], in assay [4], in assay [5], in assay [6], in [7] and in assay [9] was “inactive” each time. For the same molecule, the Potency entry (in assay [10]; in assay [11]; in [12]; in [13]; in [14]; in the assay with Aromatase (Homo sapiens)) was “inactive” in each case. Moreover, the Potency in assay [2] is 10.6 µM (active); in assay [3], 21.1 µM (active). Besides, the outcome in [8] was inactive.
Turning to `CCCCCCCCCOC(C)=O`, the Potency result in assay [1], in assay [15], in assay [2], in [4], in assay [5] and in assay [6] was “inactive” throughout. Moreover, the Potency result in assay [7], in [9], in assay [10], in assay [11], in assay [12] and in assay [13] was “inactive” throughout. The Potency result (in assay [14]; in the assay with Aromatase (Homo sapiens)) was “inactive” throughout. Further, the molecule was classed as inactive in [8].
On to `COc1cc2[nH]c(=O)[nH]c(=O)c2cc1OC`, for which the Potency entry in assay [1], in [15], in assay [2], in assay [3], in [5] and in assay [6] was “inactive” in each case. Further, the Potency entry (in assay [9]; in assay [10]; in assay [11]; in assay [14]; with Aromatase (Homo sapiens)) was “inactive” in each case. For the same molecule, the call in [8] was inactive.
Regarding `OCCSc1ccccc1`, the Potency result in assay [1], in [15], in [3], in assay [4], in [5] and in assay [6] was “inactive” each time. Moreover, the Potency entry (in assay [9]; in assay [10]; in assay [11]; in assay [12]; in [14]; in the assay with Aromatase (Homo sapiens)) was “inactive” each time. For the same molecule, the call in [8] was inactive.
As to `CCCC(=O)O[C@]1(C(=O)COC(=O)CC)CC[C@H]2[C@@H]3CCC4=CC(=O)CC[C@]4(C)[C@H]3[C@@H](O)C[C@@]21C`, the Potency entry in assay [1], in assay [2], in assay [3], in assay [4], in assay [16] and in assay [5] was “inactive” each time. The Potency result in assay [19], in [6], in assay [7], in assay [10], in [11] and in [14] was “inactive” throughout. The Potency entry with Aromatase (Homo sapiens) is “inactive”. The Potency in [17] is 0.0239 µM (active); in assay [18], 0.119 µM (active). In [8], the outcome was inactive.
Take `O=C(CCCCCCC(=O)Nc1ccccc1)NO`: the Potency entry in assay [1], in [5], in [10], in [11] and in assay [14] was “inactive” each time. Besides, the Potency in assay [15] is 1.06 µM (active); in assay [2], 531 nM (active) and 841 nM (active); in assay [3], 1.5 µM (active); in [6], 3.35 µM (active) and 2.11 µM (active); in [7], 2.11 µM (active) and 2.66 µM (active); in assay [13], 5.96 µM (active) and 4.22 µM (active). Moreover, in assay [8], the call was inactive.
With `C=CC(=O)NCOCC(C)C`, the Potency result in assay [1], in assay [15], in assay [3], in assay [4], in [5] and in assay [10] was “inactive” each time. In addition, the Potency entry (in assay [14]; with Aromatase (Homo sapiens)) was “inactive” throughout.
For the molecule `Nc1ccc(S(=O)(=O)O)cc1`, the Potency entry in assay [1], in assay [3], in assay [4], in assay [5], in assay [6] and in assay [9] was “inactive” in each case. Also, the Potency result (in [10]; in assay [11]; in assay [14]; with Aromatase (Homo sapiens)) was “inactive” each time. In addition, the Potency was 54.8 µM (active) in [2] and 38.8 µM (active) in assay [12]. Further, in assay [8], the outcome was inactive.
In the case of `CC[C@H](NC(=O)c1cc(F)ccc1NS(=O)(=O)c1cccc2cccnc12)c1ccccc1`, the Potency entry in assay [1], in assay [4], in [5], in assay [6], in assay [10] and in [11] was “inactive” throughout. Also, the Potency entry (in assay [12]; in [14]; in the assay with Aromatase (Homo sapiens)) was “inactive” throughout. For the same molecule, the results for the Potency in assay [2] and in [3] were 57.9 µM (active) and 64.9 µM (active), respectively. Besides, the molecule was classed as inactive in assay [8].
For `CC1C2CC(CC2C2CCCC(O)C2)C1(C)C` (stereo not given), the Potency entry in assay [1], in assay [5], in assay [7], in [10] and in assay [14] was “inactive” throughout. The Potency in assay [2] is 24.3 µM (active). Also, in assay [8], the outcome was inactive.
In the case of `CCNC(=O)N1CCN(CCCC(c2ccc(F)cc2)c2ccc(F)cc2)CC1`, the Potency entry in assay [1] and in [11] was “inactive” in each case. The Potency in [2] was 7.5 µM (active); in assay [3] it was 6.68 µM (active); in assay [5] it was 26.6 µM (active); in [6], 21.1 µM (active); in [10], 16.9 µM (active); in [14], 29.8 µM (active).
For `O=C(C(=O)c1ccccc1)c1ccccc1`, the Potency result in assay [1], in [2], in assay [3], in [4], in [7] and in [10] was “inactive” in each case. For the same molecule, the Potency entry in [14] is “inactive”. In addition, in assay [8], the call was inactive.
Consider `C[Si](NC1CCCCC1)(NC1CCCCC1)NC1CCCCC1`, for which the Potency entry in assay [1], in assay [5], in assay [6], in assay [9], in assay [10] and in assay [11] was “inactive” throughout. Further, the Potency entry (in [12]; in assay [13]; in assay [14]; in the assay with Aromatase (Homo sapiens)) was “inactive” in each case. For the same molecule, the Potency in [2] is 61.1 µM (active). For the same molecule, the result in assay [8] was inactive.
As to `CCCCCCOC(=O)CCCCCCCC(=O)OCCCCCC`, the Potency result in assay [1], in [2], in assay [3], in assay [4], in assay [5] and in assay [7] was “inactive” throughout. The Potency result in assay [10] and in assay [14] was “inactive” in each case. The molecule was called inactive in assay [8].
